Source: PubChem BioAssay (National Center for Advancing Translational Sciences (NCATS))
In the library only some 13% were active in any assay of this set; here they are far more common.
CHX counter: counter-screen for Shiga toxin inhibitors: cycloheximide protein synthesis inhibition. cell reporter, cycloheximide protein synthesis inhibition counterscreen. AID 2314. hit rate 12% among 300,000. max response, %; in the data active = max response mostly above about 13%, no sharp cut-off; inactive = mostly below about 14%; also: read at 38.3 µM for the half of the compounds with a filed dose; 0% is about no effect
Shiga inhibitor: inhibitors of Shiga toxin in Vero cells | Vero cells, Shiga toxin protein synthesis inhibition reporter | inhibition, % at 38.7 µM | hit rate 9.2% among 290,000 | AID 2315; in the data active = inhibition mostly above about 28%, no sharp cut-off; inactive = mostly below about 43%; also: 0% is about no effect
LASV entry inh: blocks Lassa virus binding to or entry into cells; Lassa virus pseudotype entry inhibition, cell reporter; Potency, µM (top dose mostly 37.9 µM), for the others: at the highest dose activity change, negative = inhibition, actives largely listed as inhibitors; hit rate 1.2% among 300,000; AID 540256; calls by dose curve; tested in HEK293 cells; also: potency is read from the fitted curve at half-maximal effect; % is scaled to controls: 0 for no effect and ±100 for the full control effect; nearly all actives have a fitted effect of over 50% in size
HCV inh: blocks hepatitis C virus; Huh7.5.1 HCVcc-Cre infection, luciferase reporter, 44 h; AID 651820; hit rate 3.4% among 340,000; Potency, µM (titrated, usually from 41.8 µM), inactives show top-dose activity change, negative = inhibition, actives largely listed as inhibitors; active = well fitted inhibition curve with a large enough effect; inconclusive = small, poorly fitted or top-dose-only effect, or another doubt; inactive = no such curve, though single readings can be large or run the other way; also: potency is read from the fitted curve at half-maximal effect; % is scaled to controls: 0 for no effect and ±100 for the full control effect
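Seed cells (1,000/well) for 4 h; treat with compound and infect with HCVcc-Cre, moi about 0.5. Incubate 44 h, then detect luciferase activity.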
FMDV inh: foot and mouth disease virus antiviral activity | FMDV antiviral cell-based qHTS | Potency, µM (top dose mostly 57.9 µM), without a hit: at the top dose activity change, negative = inhibition, usual class: inhibitors | hit rate 1.2% among 410,000 | AID 1159524; calls by dose curve; tested in HEK293T cells; also: read-out not given here; potency is read from the fitted curve at half-maximal effect; % is scaled to controls: 0 for no effect and ±100 for the full control effect; nearly all actives have a fitted effect of over 45% in size
MARV entry inh: inhibitors of Marburg virus binding or cell entry; hit rate 1.8% among 300,000; Potency, µM (doses to about 37.8 µM), inactives show at the top dose activity change, negative = inhibition, actives largely listed as inhibitors; Marburg virus pseudotyped entry inhibition, cell reporter; calls by dose curve; tested in HEK293 cells; also: potency is read from the fitted curve at half-maximal effect; % is scaled to controls: 0 for no effect and ±100 for the full control effect
* marks the source's active call; other numbers are inactive results; ? = inconclusive; nt = no result given; [ ] = dose if it differs, or a comment.

SMILES	CHX counter	Shiga inhibitor	LASV entry inh	HCV inh	FMDV inh	MARV entry inh
CCOC(=O)C1(Cc2ccccc2)CCCN(Cc2cnn(CC)c2)C1 (centres undefined)	1	-6	nt	13%	1%	nt
CSc1ccccc1OCc1cc(C(=O)NCCc2ccco2)no1	35*	59*	6%	-18%	28%	?
Cc1ccc2oc(=O)c3cnn(CC(=O)NC4CCC(C)CC4)c3c2c1 (centres undefined)	-7	-5	nt	0%	?	nt
COc1cc(SC)ccc1C(=O)N1CCN(c2ccccc2OC)CC1	-6	9	?	-10%	-1%	?
O=C(COC(=O)c1ccccc1OCc1ccc(F)cc1)NCC1CCCO1 (centres undefined)	nt	nt	nt	-2%	0%	nt
CN(C)C(=O)CCc1ccc2c3c([nH]c2c1)[C@]1(C)[C@@H](C(=O)N2CCOCC2)C[C@H](CC(=O)NCc2cccc(C(F)(F)F)c2)C(=O)N1CC3	nt	nt	nt	-8%	-5%	nt
Cc1ccc(S(=O)(=O)Nc2cccc(C(=O)NCC(c3ccccc3)N(C)C)c2)cc1F (centres undefined)	nt	nt	?	-2%	-22%	?
COc1cccc(C2=NN(C(=O)c3ccco3)C(c3ccco3)C2)c1 (centres undefined)	29*	72*	nt	?	14%	nt
C/C(=N\OC(=O)NC1CCCCC1)c1sc(-c2ccccc2)nc1C	25	90	?	?	?	?
O=C(COC(=O)/C=C/c1ccccc1)Nc1cccnc1Cl	nt	nt	-1%	4%	-4%	4%[46.1 µM]
Cc1cccc(NC(=O)c2ccc(CN3CCN(Cc4ccccc4)CC3)cc2)c1	27*	36	-1%	?	-18%	3%[46.1 µM]
Cn1c(Cc2c[nH]c3ccccc23)n[nH]c1=S	-2	-4	-2%	6%	5%	23%
CCCN(C)C1CN(Cc2cn(Cc3cccc(C(F)(F)F)c3)nn2)S(=O)(=O)C1 (centres undefined)	nt	nt	nt	nt	-13%	nt
CCn1c(CC(=O)Nc2cccc(Cl)c2Cl)nnc1SCCOc1ccc(OC)cc1	-1	-8	2%	-25%	12%	-1%
CC(C)NC(=O)CSc1nc2ccccc2n1CC(=O)N(C(C)C)C(C)C	20*	46*	8%[46.1 µM]	-10%	39%	2%[46.1 µM]
COc1ccc(C(=O)NC(=S)NNC(=O)Cc2cccs2)cc1	18*	55*	-1%	?	-6%	1%
Cc1ccc(C(=O)NCC(=O)NCC(=O)OCc2ccc(Cl)cc2)cc1	-2	4	15%	7%	31%	-14%
COc1cccc(N2C(=O)CSC23C(=O)N(Cc2ccccc2F)c2ccccc23)c1 (centres undefined)	nt	nt	-18%[46.1 µM]	nt	-26%	nt
O=C(Nc1cccc(-c2cn3cccnc3n2)c1)c1cccs1	8	-3	6%	-8%	-21%	?
O=C(CC(=O)c1c(F)cccc1Cl)c1ccccc1O	55*	52*	?	23%	-6%	?
Cc1cc(N2CC34C=CC(O3)C(C(=O)O)C4C2=O)no1 (centres undefined)	-1	-16	4%	13%	12%	?
COc1ccc(NC(=O)c2ccc(Cl)nc2)cc1S(=O)(=O)N1CCCCC1	-3	-8	-17%	11µM*	?	?
O=C(Nc1cccc(Cl)c1)Nc1nnc(CSCCOc2ccc(Cl)cc2)s1	8	17	?	2.5µM*	?	?
Cc1ccc(S(=O)(=O)N(C)CC(=O)N2CCN(Cc3ccc4c(c3)OCO4)CC2)cc1	-3	-3	?	?	-15%	-19%
Cc1ccc2c(c1)C(N1CCCC1=O)CC(c1ccco1)N2 (centres undefined)	53*	92*	?	1%	-51%	?
SMILES	CHX counter	Shiga inhibitor	LASV entry inh	HCV inh	FMDV inh	MARV entry inh
Cc1cc(OCC(=O)Nc2ccncc2)c(C)cc1Br	-1	-4	0%	1%	0%	-15%
COc1ccc2oc(-c3ccc(NC(=O)c4ccc(N5CCOCC5)c([N+](=O)[O-])c4)cc3)nc2c1	-3	-3	-2%	?	?	?
O=C(Cc1ccccc1)c1nnc(-c2ccccc2)o1	14*	25	-2%	6%	22%	?
O=C(NC1CCCCCC1)C1CCN(c2nc3ccccc3o2)CC1	0	-2	nt	-8%	?	2%
O=C(CCCO)c1ccc2c(c1)OCCO2	-4	5	28%	16%	nt	17%
C/C(=N\Nc1nc(N2CCCCC2)nc(N2CCOCC2)n1)c1ccccc1O	-2	24	7.1µM*	?	?	1.8µM*
CC(=O)Nc1sc(C)c(C)c1C(=O)OCCOc1ccccc1	48*	113*	?	?	0%	?
Cc1sc(NC(=O)CN2CCOCC2)nc1-c1ccc2c(c1)CCN2S(=O)(=O)c1ccccc1	-4	-2	?	?	nt	13µM*
Nc1c(-c2ccsc2)cnc2ncnn12	11	2	19%	-1%	8%	18%[46.1 µM]
C=CCn1cc(CN2CCC(C(=O)Nc3cccc(-c4cccc(F)c4)c3)CC2)c(C)n1	-2	-2	-1%	?	?	?
C=CCc1ccccc1OCC(O)CN1C(=O)c2ccccc2C1=O (centres undefined)	1	-2	6%	-4%	3%	0%
CN1CCSc2ccc(C(=O)NCc3ccccc3F)cc21	28*	35*	nt	-21%	88%	18%[46.1 µM]
COc1ccc(NC(=O)CSc2nncs2)cc1OC	-3	-7	0%	16%	21%	-2%
Cn1nnc2cc(NC(=O)Nc3cccc(Cl)c3)ccc21	37*	52*	nt	0%	31%	nt
COCCn1c(C)cc(O)c(C(c2ccc(Cl)cc2)N2CCCCC2)c1=O (centres undefined)	nt	nt	-16%[46.1 µM]	nt	-11%	nt
COC(=O)c1cn(CCOc2ccccc2)c2ccccc12	55*	79*	?	13µM*	-19%	-26%
NS(=O)(=O)c1ccc(NC(=O)c2ccc(-c3ccccc3)cc2)cc1	-2	-9	12%[46.1 µM]	10%	-2%	-4%[46.1 µM]
O=C(CCn1c2c(c3ccccc31)CCCC2)NNC(=O)c1ccc(Cl)c([N+](=O)[O-])c1	-2	49	-4%	10µM*	3%	-9%
CSc1cccc(NC(=O)CSc2nc3ccccc3o2)c1	40*	63*	-2%	-30%	nt	18%
C=CCOc1c(Br)cc(CNc2ccc(NC(=O)C(C)C)c(OC)c2)cc1OCC	34*	10	2%	-6%	?	-21%
N#Cc1cnn2c(N)c(-c3ccc(Cl)cc3)cnc12	5	-5	?	-15%	20%	-9%[46.1 µM]
O=C(CCC1CCCN(C(=O)c2ccc3c(c2)OCCO3)C1)NCc1ccccc1F (centres undefined)	48*	77*	0%[46.1 µM]	1%	22%	?
O=C1c2ccccc2C(=O)N1CCOc1ccccc1Cl	-3	-18	nt	16%	38%	nt
